± gives the standard deviation.
Columns and labels:
[1] = test system: MILI (PIWIL2) piRISC loaded with L1MC piRNA (26 nt); experiment: pre-steady-state target cleavage rate (min^-1); guide: L1MC piRNA 5'p-UAACUAAAUACUAUGCAAGCUGUAGG; higher = faster piRNA-guided slicing of the target; settings: auxiliary factor: 500 nM mouse GTSF1;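 further: 1 nM active piRISC with 0.1 nM target library at 33 °C single turnover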
Method in brief: (§1)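 Cleave-'n-Seq measured uncleaved targets by sequencing after a transcribed, DNA-blocked target RNA library […] was mixed with 1 nM active affinity-purified piRISC holding one synthetic guide, with or without 500 nM GTSF1 partner protein, at 33 °C in HEPES–potassium acetate buffer for 0–8 or 0–960 min. Counts were normalised to depth and to weakly complementary targets, three trials were pooled, and k3 was capped at 0.0001 min^-1. A burst-and-steady-state fit gave the pre-steady-state cleavage rate.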

[2] = test system: EfPiwi piRISC loaded with L1MC piRNA (26 nt); experiment: pre-steady-state target cleavage rate (min^-1); auxiliary factor: 500 nM Ephydatia muelleri Gtsf1; guide: L1MC piRNA 5'p-UAACUAAAUACUAUGCAAGCUGUAGG; MIWI and MILI are mouse PIWI proteins and EfPiwi is from a freshwater sponge; tags in brackets are library labels; higher = faster piRNA-guided slicing of the target
Method in brief: as §1

Row | Sequence | pre-steady-state target cleavage rate [1] | pre-steady-state target cleavage rate [2]
1 | UCCUGGUACAGCUUGCUAUAGUAUUUAGUUA | 0.0224 ± 0.009 | 0.00339 ± 0.0031
2 | UCCUGCUACAGGUUCCAUAGUAUUUAGUUA | 0.00943 ± 0.0066 | 0.00222 ± 0.0021
3 | UCCUGCUACAGCUUGCUUAGUAUUUAGAAA | 0.0602 ± 0.019 | 0.00409 ± 0.0022
4 | UCCUGCUACAGCUUGGAUAGUAAUUAGUUA | 0.204 ± 0.021 | 0.00773 ± 0.0024
5 | UCCUGGUACAGCUUGCAUAGUAUUUAGGUA | 0.0562 ± 0.015 | 0.00463 ± 0.0022
6 | UCCUGGAACAGCUUGCAUAGUAUUUAGUA | 0.191 ± 0.02 | 0.00384 ± 0.0024
7 | UCCUGCUACAGCUUGCAUAGUAAUUACAAA | 0.0901 ± 0.029 | 0.00259 ± 0.0018
8 | UCCUGGAUGACCUUGCAUAGUAUUUAGAUA | 0.115 ± 0.034 | 0.00355 ± 0.0027
9 | UCCUGGUACAGCUUGCAUUGUAAUUAGUUA | 0.0918 ± 0.016 | 0.00313 ± 0.0023
10 | UCCUCCUACAGCUUGCAUAGUAUAAUGUAA | 0.046 ± 0.014 | 0.00413 ± 0.0027
11 | UCCUGGAACAGCUUGCAUAAUAUUUAGUUA | 0.298 ± 0.028 | 0.00487 ± 0.0024
12 | UCCUGGAACAGCUUGCAUAGUAUUUAUGUUA | 0.127 ± 0.018 | 0.0035 ± 0.002
13 | UCCUGGAACACCUUGCAUACUAUUUAGUUA | 0.0449 ± 0.0096 | 0.00273 ± 0.002
14 | UCCUGGAUGUGCUUGCAUAGUAUUGAGUUA | 0.0612 ± 0.019 | 0.00273 ± 0.0022
15 | UCCUCCUAGUCCUUGCAUAGUAUUUAGAAA | 0.0654 ± 0.017 | 0.00217 ± 0.0013
16 | UCCUGGUACAGCUUGCAUAGUAUUCAGUUA | 0.058 ± 0.017 | 0.00472 ± 0.0022
17 | UCCUCCUACAGCUUGCUUAGUAUUUAGAUA | 0.15 ± 0.018 | 0.00689 ± 0.0038
18 | UCCUGGUACAGCUUGCAAAGUAUUUAGAUA | 0.118 ± 0.021 | 0.00431 ± 0.0026
19 | UCCUGCUACAGCUUGCGAUAGUAUUUAGUUA | 0.0073 ± 0.0045 | 0.00987 ± 0.0026
20 | UCCUGCUACAGGUUGCAUAGUAUUUUCAAA | 0.0101 ± 0.0054 | 0.00243 ± 0.0019
21 | UCCUGGAUCAGCAUGCAUAGUAUUUACAAA | 0.0991 ± 0.019 | 0.00615 ± 0.0038
22 | UCCUCCUAGAGCUUGCAUAGUAUUUUGUUA | 0.251 ± 0.029 | 0.006 ± 0.0024
23 | UCCUGCUAGAGCUUGCAUAGAAUUUAGUUA | 0.0404 ± 0.0063 | 0.0043 ± 0.0014
24 | UCCUCCUACAGCAUCCAUAGUAUUUAGUUA | 0.175 ± 0.042 | 0.00359 ± 0.0017
25 | UCCUGGAACAGCUUGCAUAGUUUUUAGUAA | 0.0664 ± 0.015 | 0.00724 ± 0.0029
26 | UCCUCCUACACGAUGCAUAGUAUUUAGAAA | 0.102 ± 0.021 | 0.00369 ± 0.0021
27 | UCCUCCAACAGCUUGCAUAGUAUUUACAAA | 0.113 ± 0.022 | 0.00355 ± 0.0024

Source: the supplement of paper PMC10338343
